# This is part of a sample that, as a whole, favours compounds with a hit. Of some 83,000 tested, about 20% had one in any assay.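 48-hour exposure, single concentration, 96-well plates; percent growth endpoint where 0 means no net growth. Active: below 10.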 Values without a mark were called inactive. Active and inactive are the calls of the source.
# System: MDA-MB-468 breast
# Assay: NCI-60 one-dose screen, 48 h (100 = growth as untreated, 0 = no growth, -100 = all killed)
# Conditions: 10 µM unless noted
row,Structure (SMILES),growth
1,Cc1ccc(C2=N[C@H]3CCC[C@@H]3N(c3ccccc3)C(C(Cl)Cl)=N2)cc1,116%
2,c1cc2nc(-c3cn[nH]c3)c3c(c2cc1-c1cn[nH]c1)C1CCC3C1 (centres undefined),78.9%
3,Oc1ccc(CSc2nnc(-c3ccncc3)n2-c2ccccc2)c2cccnc12,14.2%
4,C/C(=N\OC(=O)Nc1ccccc1)c1ccccc1,83.2%
5,CC(C)(C)c1ccc(S(=O)(=O)N[C@H]2CC[C@H]3[C@@H]4CCc5cc(O)c([N+](=O)[O-])cc5[C@H]4CC[C@]23C)cc1,99.9%
6,COc1cnc2c(c1)C(=O)c1c-2n(CCCN2CCCC2)c(=O)c2cc(Cl)ccc12,50.4%
7,Cn1nc(C(F)(F)F)cc1-c1c[nH]c(OCc2ccc(Cl)cc2)c(-c2ccc(Cl)c(C(F)(F)F)c2)c1=O,-17.1% (active)
8,Oc1cccc(CNC2CCCCC2)c1,113%
9,Cn1nc(C(F)(F)F)c(-c2ccc(Cl)c(C(F)(F)F)c2)c1-c1ccc(OCc2ccc(Cl)cc2)cc1O,-18.7% (active)
10,O=c1cc(C2NNC(=S)N2)c2ccc3ccccc3c2o1 (centres undefined),128%
11,CCn1cc(CNc2ccc(C(=O)Nc3ccc4ccccc4c3)cc2)c(C)n1,24.5%
12,Brc1ccc2c(c1)-c1ccccc1C1=NCCN12,-45% (active)
13,CN(CCCCCl)P(=O)(OCc1ccc([N+](=O)[O-])o1)C(F)(F)c1ccc(CC(=O)NC[C@@H](O)/C=C\[C@@H](O)[C@H](CO)Cc2ccccc2)cc1 (some centres undefined),55%
14,COC(=O)c1c(C(=O)OC)c2ccc3c4ncccc4ccc3n2c1C(=O)c1ccc(C)cc1,79.1%
15,CC/C=C\C[C@H](O)C/C=C1/C(=O)C=C[C@@H]1C/C=C\CCCC(=O)NC(C)C,1.98% (active)
16,C/C(=N\Nc1ccc([N+](=O)[O-])cn1)c1ccc(N)cc1,99.7%
17,C=C1C(=O)O[C@H]2[C@H]1CC/C(COC(=O)NCc1cc3ccccc3[nH]1)=C\CC[C@@]1(C)O[C@@H]21,19.3%

row,Structure (SMILES),growth
1,C/C(=N/O)c1ccc(F)cc1,75%
2,O=C(COc1ccccc1)N1N=C(c2ccc(Cl)cc2)CC1c1c[nH]c2ccccc12 (centres undefined),85.7%
3,Cn1cc(-c2cnc3ccc(NC(=O)Nc4ccc(F)c(Br)c4)cc3n2)cn1,-6.86% (active)
4,Fc1ccc(-c2nc(Nc3ccc(-c4nc5ccccc5[nH]4)cc3)nc(N3CCOCC3)n2)cc1,-84% (active)
5,C=C(C)[C@@H]1CC[C@]2(C(N)=O)CC[C@]3(C)[C@H](CC[C@@H]4[C@@]5(C)CCCNC(C)(C)[C@@H]5CC[C@]43C)[C@@H]12,78.3%
6,CSc1nc(CC(C)C)c(C#N)c(=O)n1C,-2.71% (active)
7,COc1ccc(C(=O)/C=C/Nc2cc(-c3ccccc3)nn2-c2ccccc2)cc1,70.4%
8,CCC(C(=O)[C@@H](C)[C@@H](O)[C@H](C)[C@@H]1O[C@@H]([C@@H](CC)C(=O)ONC(=O)c2ccccc2)CC[C@@H]1C)[C@H]1O[C@]2(C=CC(=O)[C@]3(CC[C@@](C)([C@H]4CC[C@](O)(CC)[C@H](C)O4)O3)O2)[C@H](C)C[C@@H]1C (some centres undefined),-33.2% (active)
9,COc1cc(-c2nc(-c3ccccc3)[nH]c2-c2ccnc(NCCCNS(=O)(=O)c3cccc(F)c3)n2)ccc1F,85.1%
10,C=C1C(=O)O[C@H]2[C@H]1CC/C(COC(=O)/C=C\C(=O)NCc1ccc(Cn3c(=O)sn(CCCCl)c3=O)cc1)=C\CC[C@@]1(C)O[C@@H]21,40.3%
11,O=C(Nc1ccc(-n2ccc3c(NC(=O)c4ccccc4)nccc32)cc1)c1ccc(N2CCOCC2)c(C(F)(F)F)c1,42.7%
12,Cc1nn(-c2ccccc2)c(N2CCOCC2)c1/C=N/N=c1\sc2ccccc2n1C,71.6%
13,O=[N+]([O-])c1ccc(-c2nc(Cl)c3c(n2)CCCC3)o1,54.1%
14,CC/C(Cc1ccccc1)=C(/c1ccc(O)cc1)c1ccc(OCCN2CCCC2)cc1,-82.1% (active)
15,N#Cc1c(-c2cccs2)cc(-c2cnccn2)nc1SCC(=O)N/N=C/c1ccncc1,103%
16,COc1cc2oc3cc(=O)cc4oc(-c5ccccc5)cc(c2c2c1CCC(c1ccccc1)O2)c43 (centres undefined),61.8%
17,O=C(NNc1ccccc1)OCc1ccccc1,108%

# Reference: PubChem BioAssay (NCI)
